Measurements published in PubChem BioAssay AID758 (NMMLSC, 2007).
About 110 (0.058%) of roughly 190,000 compounds were called active. Not shown: some 2% with an inconclusive outcome. Only a selection was taken, and actives are over-represented in it overall. Unmarked numbers belong to inactive results.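 The calls were made as follows: active = fluorescent GTP binding to Rab7 beads changed by at least 20 points from the 100% baseline, either direction, mostly lower; inconclusive = compound itself probably fluorescent, or too few beads counted; inactive = the rest.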

Each compound was assayed on Rab7 GTPase wild type (dog), Bodipy-FL-GTP binding (assay: wildtype dog Rab7 nucleotide binding alteration – biochemical, multiplex bead flow cytometry, primary screen (AID 758;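 also: median green fluorescence of bound Bodipy-FL-GTP per Rab7 bead population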)). Details: GST-Rab7 beads, fluorescent GTP binding, at 10 µM, actives lie on both sides, untreated = 100%, excess cold GTP = 0%.

Structure (SMILES)	GTP binding activity (percent of control)
CSc1cccc(NC(=S)N(Cc2ccccc2)Cc2ccccn2)c1	104%
O=C1CS(=O)CN1c1ccc(Oc2ccccc2)cc1 (stereo unspecified)	93%
O=C(CN1C(=O)c2cccc3cccc1c23)Nc1ccccc1	98%
CC(C)N1CCC(N2CCN(Cc3cccnc3)CC2CCO)CC1 (stereo unspecified)	104%
C[C@H](NC(=O)c1ccccc1Cl)C(=O)OCCOc1cccc(Cl)c1	94%
CCOC(=O)C1(CC2CCCCO2)CCN(Cc2nc(-c3cccs3)oc2C)CC1 (stereo unspecified)	99%
Cc1ccc(-c2cc(C(F)(F)F)n3ncc(C(=O)N4CCCCC4c4cccnc4)c3n2)cc1 (stereo unspecified)	97%
Cc1ccc(C(=O)NCC(=O)O)s1	95%
O=C(N/N=C/c1ccc(OCC2COCCO2)cc1)c1ccc(Br)cc1 (stereo unspecified)	108%
c1ccc2c(c1)OCCOCCOCCO2	99%
CCc1c(SCCC(=O)O)nc2ccccc2c1C	99%
O=C(c1cccc(S(=O)(=O)N2CCCC2)c1)N(Cc1ccco1)C1CCS(=O)(=O)C1 (stereo unspecified)	97%
O=C(COC(=O)c1ccccn1)Nc1cccc2ccccc12	108%
Cc1ccc(C2NC(C(=O)O)CS2)cc1 (stereo unspecified)	103%
CCOCCCNCc1cc(Br)ccc1OCC	95%
Cc1nc2sc3c(c2c(=O)n1NC(=O)CCl)CCCC3	90%
O=C(CS(=O)(=O)c1ccccc1)Nc1ccc(S(=O)(=O)Nc2ccccn2)cc1	107%
CCN(CCn1cccn1)Cc1cn[nH]c1-c1ccc(OC)cc1F	97%
COc1ccc2cc(CCl)c(Cl)nc2c1	91%
Cc1ccc(OCCCC(=O)NC(C)c2ccccc2)c(C)c1 (stereo unspecified)	97%
COC(=O)c1ccc(COC(=O)c2cnccn2)cc1	105%
CNc1nc2c(C)cccn2c(=O)c1C=Nc1ccc(OC)cc1	90%
Cc1cccc(Oc2c([N+](=O)[O-])c(=O)n(C)c3ccccc23)c1	100%
CCCNC(=O)c1c(Cl)cnn1-c1ccc(C)cc1	96%

Structure (SMILES)	GTP binding activity (percent of control)
O=C(O)/C=C/C(=O)NNc1ccc([N+](=O)[O-])cc1	96%
O=C(O/N=C(/c1ccccc1)c1ccncc1)c1ccccc1[N+](=O)[O-]	95%
CCC(C)NC(=O)c1nn(C)c(=O)c2ccccc12 (stereo unspecified)	103%
Cc1[nH]nc(SCC(=O)NCC(C)C)c1[N+](=O)[O-]	96%
COc1ccc(NS(=O)(=O)c2cc(NC(=O)CC(=O)c3ccc([N+](=O)[O-])cc3)ccc2C)cc1	106%
COC(=O)C(=Nc1ccccc1)/C(C(=O)C(=O)N(C)c1ccccc1)=C(\O)c1ccc(Cl)cc1	96%
CC1(C)C2CCC1(C)C(OC(=O)c1ccc(O)cc1)C2 (stereo unspecified)	97%
CN(C)/C=C(/C(=O)c1ccccc1Cl)S(C)(=O)=O	104%
Oc1ccc(-c2nncn2-c2ccccc2)cc1	99%
CN(C)c1ccc(C2Nc3ccccc3C(=O)N2NS(=O)(=O)c2ccccc2)cc1 (stereo unspecified)	95%
N#Cc1c(NC(=O)C2CC(Cl)=CCC2C(=O)O)sc2c1CCCCC2 (stereo unspecified)	94%
CN(C)C(=O)N1CCNCC1	106%
Cc1cc(C)c(S(=O)(=O)N2CCOCC2)cc1C	101%
O=C(NNC(=O)C1C2CCC(C2)C1C(=O)O)c1ccc(Cl)cc1 (stereo unspecified)	103%
Cc1ccccc1OCCC(=O)OCC(=O)NC(C)c1ccccc1 (stereo unspecified)	95%
COC(=O)CCC(=O)N1CCCC(CO)(Cc2ccccc2)C1 (stereo unspecified)	98%
COc1ccc(NC(=O)c2c(SC)nsc2SC)cc1	103%
CC(OC(=O)c1ccccc1OCc1ccc(Cl)cc1)C(N)=O (stereo unspecified)	102%
N#Cc1c(-c2ccc(F)cc2)nc(-c2ccccc2)[nH]c1=O	93%
Fc1cc(Br)ccc1NC(=S)Nc1cccnc1	104%
O=C(CCC(=O)OCc1ccc(Cl)cc1)Nc1ccccc1	102%
S=C(NCCc1ccccc1)N1CCn2cccc2C1c1ccncc1 (stereo unspecified)	91%
CCOC(=O)C1(Cc2cccc(OC)c2)CCN(C(C)COC)CC1 (stereo unspecified)	104%
COc1cccc(C(O)Cc2nc3ccccc3n2C)c1OC (stereo unspecified)	96%

Structure (SMILES)	GTP binding activity (percent of control)
Cc1ccc(NC(=S)NC(=O)c2ccc(-c3ccccc3)cc2)c(C)c1	100%
CSc1nsc(SC)c1NC(=O)OC1CCCCC1	20% (active)
CCC(C)(C)NC(=O)CN(Cc1cccs1)C(=O)CNS(=O)(=O)c1ccc(F)cc1	98%
COCCN(CCOC)S(=O)(=O)c1ccc(C(=O)Nc2nc3c(s2)CCc2ccccc2-3)cc1	99%
CCc1ccc(CN(C)C(=O)CCc2nnc(-c3ccc(-c4ccccc4)cc3)o2)nc1	96%
Cc1ccc(Nc2c(F)c(F)c(F)c(F)c2C(=O)O)c(C)c1	121% [activator] (active)
CN(C)c1nc(N)nc(Cn2nnc(-c3ccc(C(F)(F)F)cc3)n2)n1	104%
COc1ccc(CNC(=O)COC(=O)/C=C/c2ccc(S(=O)(=O)N3CCOCC3)cc2)cc1	100%
CN1CCN(S(=O)(=O)c2cccc(C(=O)O)c2)CC1	98%
CC(C)CNC(=O)C(=O)NCc1ccccc1	93%
Cc1ccc(NC(=O)Cn2c(=O)n(CCC(=O)NC3CCN(Cc4ccccc4)CC3)c(=O)c3ccccc32)cc1	102%
O=C(NC(Cc1c[nH]c2ccccc12)C(=O)O)/C(=C/c1ccco1)NC(=O)c1ccccc1 (stereo unspecified)	98%
CCCN(CCC)CCCNC(=O)CNC(=O)c1nn(-c2ccc(OC)cc2)c(=O)c2ccccc12	95%
CC(=O)NCC(=O)N1CCCC(C(=O)c2ccc3c4c(cccc24)CC3)C1 (stereo unspecified)	98%
COCCCNc1nc2c(-c3cccc(C(F)(F)F)c3)nnn2c2ccccc12	105%
Cc1ccc(C(=O)N/C(=C\c2cccs2)C(=O)NCCc2ccccn2)cc1C	106%
O=[N+]([O-])c1ccc2[nH]c3c(c2c1)CCCC3O (stereo unspecified)	103%
CCn1c(SCc2ccccc2)nc2c(c1=O)SCC2	94%
Cc1ccc(C(=O)Cn2cccn2)cc1	106%
CC(C)(C)NC(=O)COC(=O)c1cc(Cl)ccc1[N+](=O)[O-]	102%
O=C(CSc1ccc([N+](=O)[O-])cn1)Nc1ccc(N2CCOCC2)cc1	95%
Cc1c(-c2cccc(Cl)c2)nc2ccccc2c1C(=O)OCC(=O)N(C)C1CCS(=O)(=O)C1 (stereo unspecified)	105%
Cc1ccc(CN2CCN(Cc3ccc(OCCO)cc3)CC2CCO)o1 (stereo unspecified)	104%
COc1ccc(-c2[nH]ncc2CN(Cc2nccn2C)C(C)C)cc1F	100%

Structure (SMILES)	GTP binding activity (percent of control)
CC(=O)c1c(C)[nH]c(C(=O)OCC(=O)NCCC(C)C)c1C	95%
COc1c(F)c(F)c(C(=O)O)c(Nc2ccccc2C)c1F	96%
NC(N)=N/N=C/c1ccc(Cl)c([N+](=O)[O-])c1	103%
Cc1ccccc1NS(=O)(=O)CCCCC(Cl)(Cl)Cl	96%
Cc1ccccc1-n1nc(SCC(=O)O)sc1=S	99%
CCN(CC)S(=O)(=O)c1ccc(NC(=O)c2cccnc2Cl)c(NC(=O)c2cccnc2Cl)c1	91%
CN(C)S(=O)(=O)c1cccc(NC(=S)NCc2ccc3c(c2)OCO3)c1	104%
O=C(NNC(=S)NCc1ccco1)C(c1ccccc1)c1ccccc1	105%
C=CCN(CC=C)S(=O)(=O)c1ccc(C(=O)Nc2nc3c(s2)CCc2ccccc2-3)cc1	27% (active)
Cc1cccc(NS(=O)(=O)c2ccc(C)c(C(N)=O)c2)c1	102%
COc1cc(NC(=O)COc2ccccc2Cl)ccc1NC(=O)C(C)C	98%
CCOC(=O)CNC(=O)CSc1ccc2nnc(-c3cccnc3)n2n1	96%
CCOc1ccc(/C=N/Nc2nncc(-c3ccccc3)n2)cc1OC	102%
C/C(=N\Nc1nc(N2CCOCC2)nc(N2CCOCC2)n1)c1ccc([N+](=O)[O-])cc1	96%
CCOC(=O)/C(C#N)=C/c1cn(CCC(=O)O)nc1-c1ccc(Br)cc1	102%
CC(C)CC(CC(C)C)=NNC(=O)c1ccc(CSc2nncn2C)cc1	104%
OCCC1CN(Cc2cnc(-c3ccccc3)s2)CCN1CCc1ccccc1 (stereo unspecified)	106%
CC(=O)c1cccc(NC(=O)[C@@H](NC(N)=O)C(C)C)c1	96%
Cc1ccc(/C=N/NC(=O)Cn2ccc(C(F)(F)F)n2)o1	105%
COc1ccccc1-c1nc(SC)n[nH]1	97%
COc1cc(OC)cc(-c2nnc(SCC(=O)Nc3ccc(C(=O)O)cc3)s2)c1	93%
Cc1ccccc1NC(=O)c1nn(-c2ccc(F)c(F)c2)ccc1=O	95%
O=C(CCNC(=O)c1ccc([N+](=O)[O-])cc1)Nc1ccccc1N1CCOCC1	96%
COC(=O)c1ccc(CN2CCC(CO)(Cc3ccc(OC)cc3)CC2)cc1	103%
